PfHsp90 set2 = growth inhibition of yeast expressing Plasmodium Hsp90. 0.32% of 310,000 active. inhibition, % at 9.4 µM. AID 504621. S. cerevisiae expressing PfHsp90, BacTiter-Glo ATP, 48 h; yeast lacking PDR1 and PDR3 efflux regulators;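 active = every replicate shows inhibition above about 80%, whatever the replicate mean, limit read from the data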
NLRP3 yeast inh = inhibitors of NALP3 inflammasome in yeast | Yeast reconstituted NLRP3/ASC/caspase-1, beta-gal luminescence, 24 h | inhibition, % at 10 µM | 0.39% of 330,000 active;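 active = inhibition of 50% or more; inactive = inhibition below 50%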
tim10-1 inh = inhibits growth of tim10-1 mutant yeast | S. cerevisiae tim10-1 ts strain growth, BacTiter-Glo, 24 h | inhibition, % at 20 µM | 2.2% of 330,000 active;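 active = inhibition of at least 40%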;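 note: mutant grown at 25 °C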
TIM10 inh = growth inhibitors of TIM10 yeast strain. S. cerevisiae TIM10 strain growth, BacTiter-Glo luminescence, 24 h. inhibition, % at 10 µM. 1.4% of 330,000 active. AID 463195;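 active = inhibition of 40% or more at the single tested concentration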;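 note: wild-type TIM10 isogenic control strain grown at permissive 25 °C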
SKKanGAS inh = SKKanGAS growth inhibition; S. pyogenes SKKanGAS, kanamycin growth, BacTiter-Glo, 6 h; inhibition, % at 7.5 µM; 1.3% of 300,000 active; AID 1662;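 active = mean replicate score, as percent of positive control median, at least 50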;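 note: strain carries kanamycin resistance gene driven by streptokinase promoter and grows in 40 µg/ml kanamycin; loss of luminescence reflects streptokinase promoter inhibition or plain growth inhibition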
tim23-1 inh = inhibits growth of tim23-1 mutant yeast; 1.3% of 330,000 active; inhibition, % at 20 µM; S. cerevisiae tim23-1 growth, BacTiter-Glo luminescence, 24 h;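 active = growth inhibition of the mutant yeast at or above 50%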;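 note: temperature-sensitive mutant grown at 25 °C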
tim10 confirm = confirmation of TIM10 yeast growth inhibitors; 63% of 4,600 active; S. cerevisiae tim10 strain growth, BacTiter-Glo luminescence, 24 h; shares compounds with TIM10 inh; inhibition, % at 10 µM;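 active = inhibition of yeast growth at or above a set limit in either of two replicates at 10 µM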; note: this counterscreen used the strain with wild-type TIM10
Hits are given with their value; 0 = inactive; - = no result shown. An excerpt weighted towards active compounds, which were near 4.5% of everything screened.

SMILES | PfHsp90 set2 | NLRP3 yeast inh | tim10-1 inh | TIM10 inh | SKKanGAS inh | tim23-1 inh | tim10 confirm
CCOC(=O)Cn1nc(-c2ccccc2)c2ccccc2c1=O | 0 | 0 | 0 | 0 | 0 | 0 | -
CO/N=C(\c1nonc1N)N1CCN(c2ccc(Cl)cc2[N+](=O)[O-])CC1 | - | 0 | 0 | 43.4 | 0 | 0 | 31.1
O=C(NCC(=O)N1CCN(Cc2ccc3c(c2)OCO3)CC1)c1ccccc1F | 0 | 0 | 0 | 97 | - | 0 | 0
CCOc1cc(C=O)c(Br)cc1OC1CCCC1 | 0 | 0 | 0 | 40 | 0 | 0 | 0
CN(C(=O)c1ccc(NC(=O)Cc2ccc(NC(=O)C3CCN(C(=O)c4ccccc4)CC3)cc2)cc1)C1CCCC1 | 0 | - | - | - | - | - | -
O=C(Nc1ccc(C(F)(F)F)cc1Cl)c1ccc(Cn2cc(Br)cn2)o1 | 0 | 0 | 0 | 0 | 0 | 0 | -
CC(C)(C)OC(=O)N1CCC[C@H]1c1nnc(SCc2ccccc2Cl)o1 | 0 | 0 | 0 | 0 | 0 | 0 | -
S=c1[nH]nc(-c2ccc(Cl)cc2Cl)n1Cc1ccccc1 | 0 | 0 | 0 | 56 | 0 | 0 | 0
C#CCOc1nc(Nc2cccc([N+](=O)[O-])c2)nc(OCC#C)n1 | 0 | 0 | 0 | 41 | 0 | 0 | 42
Nc1ccc(-c2nc3ncccc3o2)c(Cl)c1 | 0 | 0 | 0 | 42 | 0 | 0 | 0
OC(CNCc1ccco1)Cn1c2ccc(Br)cc2c2cc(Br)ccc21 (configuration not stated) | 0 | 0 | 0 | 46 | 52 | 0 | 65
O=C(Cn1cc(/C=C\[N+](=O)[O-])c2ccccc21)Nc1ccccc1 | 0 | 0 | 0 | 43 | 0 | 0 | 55
COc1cccc(-c2cc(C(=O)N3CCN(C(c4ccccc4)c4ccccc4)CC3)no2)c1 | 0 | 0 | 0 | 57 | 0 | 0 | 44
O=c1c(-c2ccccc2)n[nH]c2ccccc12 | 0 | 0 | 0 | 0 | 0 | 0 | -
C[n+]1c2n(c3ccccc31)N=C(c1ccc(Cl)cc1)CS2 | 0 | 0 | 0 | 41 | 0 | 0 | 44
Nc1ccc(C(=O)N/N=C/c2cn(Cc3ccccc3)c3ccccc23)cc1 | 0 | 0 | 0 | 0 | 0 | 0 | -
CN(Cc1ccco1)S(=O)(=O)c1ccc(CN2C(=O)c3cccnc3C2=O)s1 | 0 | 0 | 0 | 0 | 0 | 0 | -
Cc1nc(-c2ccc(S(=O)(=O)Nc3ccc(S(N)(=O)=O)cc3)cc2)co1 | 0 | 0 | 0 | 0 | 0 | 0 | -
CCc1ccc(-n2nc3cc(C)c(N)cc3n2)cc1 | 0 | 0 | 0 | 0 | 0 | 0 | -
COC(=O)C1=C(C)N(c2ccccc2)/C(=C/c2cccs2)C1=O | 0 | 0 | 0 | 51.2 | 0 | 0 | 34.7
Cc1nc2ccc(S(=O)(=O)Nc3cccc(-c4nc5cccnc5s4)c3C)cc2s1 | 0 | 0 | 0 | 0 | 0 | 0 | -
COc1cccc(C(=O)Nn2c(-c3cccs3)nc3ccccc3c2=O)c1OC | 0 | 0 | 0 | 41 | 0 | 0 | 35
N#CC(c1nc2ccccc2nc1N1CCCC1)S(=O)(=O)c1ccccc1 (configuration not stated) | 0 | 0 | 0 | 41 | 0 | 0 | 0
O=C(/C=C/c1cccc(Br)c1)NCC1CCCCC1 | 0 | 0 | 0 | 41 | 0 | 0 | 33
COC(=O)C1=C(C)N(c2ccc(C)c(C)c2)/C(=C/c2cccs2)C1=O | 0 | 0 | 0 | 50.2 | 0 | 0 | 46.6
SMILES | PfHsp90 set2 | NLRP3 yeast inh | tim10-1 inh | TIM10 inh | SKKanGAS inh | tim23-1 inh | tim10 confirm
COc1ccc(Cn2c(-c3ccc(C)cc3)c[n+]3ccccc23)cc1 | 0 | 0 | 0 | 42 | 0 | 0 | 51
C/C(=N\NC(=O)COc1ccccc1-c1ccccc1)c1cccnc1 | 0 | 0 | 0 | 0 | 0 | 0 | -
C=CCn1c(=O)[nH]c(=O)c2c(N)c(C(=O)c3ccc(OC)cc3)sc21 | 0 | - | - | - | - | - | -
O=C(COc1ccc(Cl)cc1)N1CCN(c2ccc([N+](=O)[O-])c(N3CCCCC3)c2)CC1 | 0 | 0 | 0 | 42 | 0 | 0 | 0
Cc1nc2sc3c(c2c(=O)o1)CCCC3 | 0 | 0 | 0 | 0 | 0 | 0 | -
CCC(Cc1ccccc1)n1c(=S)[nH]c2ccccc2c1=O (configuration not stated) | 0 | 0 | 0 | 50 | 0 | 0 | 38
c1ccc(C(c2nnnn2C2CCCC2)N2CCN(c3nc4ccccc4s3)CC2)cc1 (configuration not stated) | 0 | 0 | 0 | 47 | 0 | 0 | 0
CSCCC(NC(=O)c1ccccc1Cl)C(=O)NNC(=O)c1ccncc1 (configuration not stated) | 0 | 0 | 0 | 0 | 0 | 0 | -
CCc1nnc(NC(=O)COc2ccccc2[N+](=O)[O-])s1 | 0 | 0 | 0 | 40 | 0 | 0 | 0
COc1ccc(N=Cc2nc(-c3ccccc3)oc2OC(=O)c2ccccc2)cc1 | 0 | 0 | 0 | 50 | 0 | 0 | 32
Cc1cccc(Cn2ccc(NC(=O)c3ccc4c(c3)OCO4)n2)c1 | 0 | 0 | 0 | 40 | 0 | 0 | 34
CCc1ccc(NC(=S)/N=C(\N)Nc2nc(C)c3cc(CC)ccc3n2)cc1 | 0 | 0 | 0 | 0 | 0 | 0 | -
CC(C)(C)C(=O)Nc1nnc(SCc2cccc(F)c2)s1 | 0 | 0 | 0 | 0 | 0 | 0 | -
CC(C)(C)C(=O)O/N=C1/C(=O)N(c2ccccc2)c2ccccc21 | - | 0 | 0 | 52 | 0 | 0 | 61
c1ccc(OCCOCCN2CCN(C(c3ccccc3)c3ccccc3)CC2)cc1 | 0 | 0 | 0 | 43 | 0 | 0 | 0
CSc1ccc(/C=N/NC(=O)CN2CCN(Cc3ccc(Cl)cc3)CC2)cc1 | 0 | 0 | 0 | 41 | 0 | 0 | 0
COc1ccc(C(=S)N2CCOCC2)cc1OC(=O)c1cccc([N+](=O)[O-])c1 | 0 | 0 | 0 | 41 | 0 | 0 | 0
CCOc1ccc(NC(=O)COc2ccc(C(=O)NCC3CCCO3)cc2OC)cc1 (configuration not stated) | 0 | 0 | 0 | 0 | - | 0 | -
Oc1ccc(NC(=S)N=Nc2c(O)[nH]c3ccccc23)cc1 | 0 | 0 | 0 | 0 | 0 | 0 | -
O=S(=O)(c1ccccc1)N1CCNCC1 | 0 | 0 | 0 | 0 | 0 | 0 | -
COc1cccc(NC(=O)COc2ccc3c(c2)CCC3)c1 | 0 | 0 | 0 | 0 | 0 | 0 | -
O=C(Nc1ccc2oc(-c3ccncc3)nc2c1)c1ccccc1F | 0 | 0 | 0 | 0 | 0 | 0 | -
CCn1c(SCc2ccc(OC)c(F)c2)nc2ccccc2c1=O | 0 | 0 | 0 | 0 | 0 | 0 | -
CN(c1ccccc1)S(=O)(=O)c1ccc(C(=O)NCCc2ccc(F)cc2)cc1 | 0 | 0 | 0 | 0 | 0 | 0 | -
COc1ccc(-c2cc(C(=O)N3CCN(c4ccccc4)CC3)no2)cc1OC | - | 0 | 0 | 42 | 0 | 0 | 0
O=C(/C=C/c1ccc(Cl)cc1)NC(=S)Nc1ccccc1C(=O)O | 0 | 0 | 0 | 43 | 0 | 0 | 32
O=C(NC(=O)c1csnn1)Nc1ccccc1Cl | 0 | 0 | 0 | 0 | 0 | 0 | -
CN1CCN(C(=O)c2ccc(CS(=O)Cc3ccc(Cl)cc3)o2)CC1 (configuration not stated) | 0 | 0 | 0 | 0 | 0 | 0 | -
CN1C(=O)S/C(=C/c2cccnc2)C1=O | 0 | 0 | 0 | 0 | 0 | 0 | -

High-throughput results from PubChem BioAssay.
